Screening results deposited in PubChem by National Center for Advancing Translational Sciences (NCATS).
A selection: hits, their analogues and other compounds. The true share with any hit is near 19%.
RORg inh: qHTS for inhibitors of ROR gamma transcriptional activity. Nuclear receptor ROR-gamma (Mus musculus), P51450. Drosophila S2 Gal4-RORgamma UAS-luciferase reporter, 20 h. Potency, µM (doses to about 53.6 µM), actives largely listed as inhibitors. actives 5.4% (n = 310,000). AID 2551, 2010; also: nearly all actives have a fitted effect of over 60% in size
Target sequence (P51450 whole entry, looked up, the tested form may be a part): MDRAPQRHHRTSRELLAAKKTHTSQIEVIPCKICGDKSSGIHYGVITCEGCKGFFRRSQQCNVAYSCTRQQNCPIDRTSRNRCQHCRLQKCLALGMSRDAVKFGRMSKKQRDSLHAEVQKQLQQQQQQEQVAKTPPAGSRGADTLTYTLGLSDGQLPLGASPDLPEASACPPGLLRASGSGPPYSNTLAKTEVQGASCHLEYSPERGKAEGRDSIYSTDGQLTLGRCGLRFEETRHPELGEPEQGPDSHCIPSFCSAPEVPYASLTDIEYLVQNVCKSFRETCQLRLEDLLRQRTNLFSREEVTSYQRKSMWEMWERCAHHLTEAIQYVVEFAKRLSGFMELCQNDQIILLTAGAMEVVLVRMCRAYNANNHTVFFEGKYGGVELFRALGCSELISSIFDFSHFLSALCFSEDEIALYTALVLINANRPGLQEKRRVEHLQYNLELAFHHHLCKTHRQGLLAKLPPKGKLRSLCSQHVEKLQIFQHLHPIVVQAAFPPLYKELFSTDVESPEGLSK
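Luminescence from a UAS-regulated Photinus luciferase reporter in stably transfected Drosophila Schneider cells is measured; decreased signal marks ROR gamma inhibition. Fusion expression is induced by 700 uM copper sulfate for 20 hr.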
TDP1 block: qHTS Assay for Inhibitors of Tyrosyl-DNA Phosphodiesterase (TDP1); Potency, µM (highest dose often 130 µM), actives largely listed as inhibitors; actives 0.28% (n = 350,000); recombinant TDP1, AlphaScreen DNA substrate cleavage; Tyrosyl-DNA phosphodiesterase 1 (Homo sapiens), Q9NUW8; also: nearly all actives have a fitted effect of over 40% in size
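Recombinant human Tdp1 (E. coli-expressed, 1 nM final) preincubated with compounds 15 min at room temperature, then 5'-biotin/3'-phosphotyrosine-FITC DNA substrate (15 nM final) added for 5 min. AlphaScreen beads (10 ug/ml final) added 10 min; cleavage lowers signal.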
TDP1 cell noCPT: qHTS for Inhibitors of human tyrosyl-DNA phosphodiesterase 1 (TDP1): qHTS in cells in absence of CPT. actives 15% (n = 420,000). Potency, µM (series often up to 46.2 µM), most hits filed as inhibitors. DT40 Tdp1-/- hTDP1 cells, no CPT, ATP luminescence, 48 h; also: nearly all actives have a fitted effect of over 55% in size
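No-CPT arm: Tdp1-/-;hTDP1 DT40 cells (400/well) plus compounds, incubated ≥48 hr at 37 °C. Readout CellTiter-Glo luminescence.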
TDP1 cell CPT: qHTS for Inhibitors of human tyrosyl-DNA phosphodiesterase 1 (TDP1): qHTS in cells in presence of CPT. Potency, µM (highest dose often 46.2 µM), actives largely listed as inhibitors. chicken DT40 Tdp1-/-;hTDP1 cells + 20 nM CPT, ATP luminescence, 48 h. actives 12% (n = 420,000); also: nearly all actives have a fitted effect of over 55% in size
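Chicken DT40 Tdp1-/- cells stably complemented with human TDP1 were seeded at 400 cells/well in medium containing 20 nM camptothecin, exposed to pin-transferred compounds, and grown at 37 °C for at least 48 hr. Viability was read as ATP luminescence.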
VP16 counter: VP16 counterscreen qHTS for inhibitors of ROR gamma transcriptional activity; Drosophila S2 Gal4-VP16 UAS-luciferase, luminescence, 20 h; Potency, µM (doses to about 53.6 µM), usual class: inhibitors; actives 3.5% (n = 310,000);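 also: Gal4-VP16 expression switched on by copper sulfate through the metallothionein promoter; nearly all actives have a fitted effect of over 50% in size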
Large screens that a line does not name were inactive. Calls follow the shape of the dose curve; as a rule, active = well fitted curve in the direction sought with a large enough effect; inconclusive = small, poorly fitted or top-dose-only effect, or another doubt; inactive = no such curve, though single readings can be large; an effect the other way counts as inactive or inconclusive.

CCN(CC)S(=O)(=O)c1cccc(C(=O)N/N=C/c2ccc(O)c(O)c2O)c1	TDP1 cell noCPT 16.4µM, TDP1 cell CPT 14.6µM
Cc1cc(N2CCN(C)CC2)nc2ccc(NC(=O)CCC(=O)N3CCN(c4ccc([N+](=O)[O-])cc4)CC3)cc12	TDP1 cell noCPT 18µM, TDP1 cell CPT 26µM
COc1ccccc1NC(=O)CC(=O)Nc1ccccc1OC	none (no result: TDP1 block)
CC(OC(=O)c1ccc2c(c1)S(=O)(=O)c1ccccc1C2=O)C(N)=O (centres undefined)	none
O=C(NCCN1CCOCC1)c1cn(-c2ccccc2)nc1-c1cccs1	none
CN(Cc1cccc(Cl)c1)C(=O)C1CSC2(C)CCC(=O)N12 (centres undefined)	TDP1 cell noCPT 21µM, TDP1 cell CPT 18µM
COc1ccccc1NS(=O)(=O)c1cc(NC(=O)c2sccc2C)ccc1N1CCOCC1	TDP1 cell noCPT inconclusive, TDP1 cell CPT 20.6µM
C=CCNC(=S)/N=c1/ccccn1CCC	RORg inh 5µM, TDP1 cell noCPT 23µM, TDP1 cell CPT inconclusive, VP16 counter inconclusive
CCN(CC)S(=O)(=O)c1ccc(C(=O)N2CCN(c3ncccn3)CC2)cc1	none (no result: TDP1 block)
Cc1cccc(NC(=O)C2CCCN2C(=O)OCc2ccccc2)c1 (centres undefined)	TDP1 cell noCPT 0.058µM (no result: RORg inh, VP16 counter)
Cc1ccc(/C=C2\SC(=O)N(CCNC(=O)C3CSC4(C)CCC(=O)N34)C2=O)cc1 (centres undefined)	TDP1 cell noCPT 15µM, TDP1 cell CPT inconclusive (no result: RORg inh, VP16 counter)
CCn1cc(/C=N/NS(=O)(=O)c2ccc(C)cc2)c(C)n1	RORg inh inconclusive
CCO[C@@H]1OC(C(=O)N2CCOCC2)=C[C@H](c2ccc(C(F)(F)F)cc2)[C@H]1CCCO	TDP1 cell noCPT inconclusive, TDP1 cell CPT 15µM
CCOc1nc(Nc2ccc(OC)c(Cl)c2)nc(OCC)n1	TDP1 cell noCPT inconclusive, TDP1 cell CPT 18.4µM
C/C(=C\c1ccccc1)C(=O)Nc1nccs1	RORg inh 6.3µM, VP16 counter inconclusive
CC1=C(C(=O)OCc2ccccc2)C(c2cccs2)N2C(=O)CCSC2=N1 (centres undefined)	none
Brc1ccccc1Cn1c(-c2cscn2)nc2ccccc21	RORg inh inconclusive, TDP1 cell noCPT inconclusive, TDP1 cell CPT 23µM, VP16 counter inconclusive
O=C(Nc1cnn(Cc2ccc(Cl)cc2Cl)c1)c1noc2c1CCc1ccccc1-2	TDP1 cell noCPT inconclusive, TDP1 cell CPT 16.4µM (no result: RORg inh, VP16 counter)
CC[C@]12c3[nH]c4ccc(Cl)cc4c3CCN1C(=O)[C@@H](CC(=O)NCCC1=CCCCC1)C[C@@H]2C(=O)N1CCN(C(=O)c2ccco2)CC1	TDP1 cell noCPT inconclusive, TDP1 cell CPT 21µM (no result: RORg inh, VP16 counter)
CCOC(=O)N1CCC(NC(=O)C2CCN(C(=O)c3cc4oc(C)cc4n3Cc3c(F)cccc3Cl)CC2)CC1	RORg inh inconclusive, TDP1 cell noCPT 15µM, TDP1 cell CPT inconclusive, VP16 counter inconclusive
O=C(NC1CCCCC1)C(c1ccc(C(F)(F)F)cc1)n1c(=O)c(-c2ccco2)nc2ccccc21 (centres undefined)	TDP1 cell noCPT inconclusive, TDP1 cell CPT 1.6µM (no result: RORg inh, TDP1 block, VP16 counter)
COc1cccc(CNC(=O)c2ccc(-c3nc(CS(=O)c4ccccc4)c(C)o3)cc2)c1 (centres undefined)	TDP1 cell noCPT 16µM, TDP1 cell CPT inconclusive (no result: RORg inh, VP16 counter)
Cc1nc2sccn2c(=O)c1S(=O)(=O)NC(C)c1ccccc1 (centres undefined)	TDP1 cell noCPT inconclusive (no result: TDP1 block)
COc1ccc(N2CCN(CCCNC(=O)c3sc4ncccc4c3-n3cccc3)CC2)cc1	TDP1 cell noCPT inconclusive, TDP1 cell CPT inconclusive (no result: RORg inh, VP16 counter)
Cc1cc2ccccc2n1CCNC(=O)C(C)C	RORg inh inconclusive
COc1ccc(Cc2c(-c3ccco3)nc3ccc(Br)cn23)c(C)c1	TDP1 cell noCPT inconclusive, TDP1 cell CPT 21µM (no result: RORg inh, TDP1 block, VP16 counter)
c1csc(CNc2ccn3nc(-c4ccc(OCCN5CCOCC5)cc4)cc3n2)c1	TDP1 cell noCPT 16µM, TDP1 cell CPT 21µM (no result: RORg inh, TDP1 block, VP16 counter)
COCCn1c(-c2ccccc2)nc2oc3cc(OC)ccc3c(=O)c2c1=O	none
CC(=O)Nc1ccccc1OCC(=O)NC(C)c1ccc(F)cc1 (centres undefined)	TDP1 cell noCPT inconclusive, TDP1 cell CPT 13µM
